# Biological target: Acyl-protein thioesterase 2 (Homo sapiens) (UniProt O95372)
# Assay: LYPLA2 enzyme kinetics with inhibitors – biochemical, substrate-based fluorescence, Ki, Km, Vmax, late-stage follow-up (AID 652001)
# Details: recombinant LYPLA2, resorufin acetate hydrolysis fluorescence, measured here: LYPLA2 (no test compound); Km: enzyme Km; Vmax: enzyme Vmax
# Acyl-protein thioesterase 2 (Homo sapiens), sequence (O95372 whole entry, looked up): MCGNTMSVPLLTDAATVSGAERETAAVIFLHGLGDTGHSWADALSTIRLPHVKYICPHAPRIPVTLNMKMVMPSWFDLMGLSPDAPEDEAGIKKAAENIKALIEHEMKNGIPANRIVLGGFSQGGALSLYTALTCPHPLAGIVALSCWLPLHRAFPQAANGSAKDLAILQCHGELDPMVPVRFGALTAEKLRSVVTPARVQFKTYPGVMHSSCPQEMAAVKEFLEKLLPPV
smiles,measurement,value
COc1ccc(N2CCN(C(=O)c3cc4c(s3)-c3ccccc3S(=O)(=O)C4)CC2)cc1,Km,24.4 µM
same,Vmax,13.8 nM

# From PubChem BioAssay AID652001 (The Scripps Research Institute Molecular Screening Center, 2013)
